Sampled rows, rich in hits. Any-hit rate of the full collection: about 3.8%.
mIDH1 inhibitor = qHTS for Inhibitors of mutant isocitrate dehydrogenase 1 (IDH1): qHTS; Isocitrate dehydrogenase [NADP] cytoplasmic (Homo sapiens), O75874; IDH1-R132H enzyme, NADPH consumption, diaphorase/resazurin fluorescence; Potency, µM (doses to about 76.6 µM), inactives show at the top dose activity change, negative = inhibition, actives largely listed as inhibitors; 0.093% of 390,000 active; note: % is set by controls: 0 for no effect and ±100 for the full control effect; nearly all actives have a fitted effect of over 65% in size
Target sequence (O75874 whole entry R132H, stated change not applied): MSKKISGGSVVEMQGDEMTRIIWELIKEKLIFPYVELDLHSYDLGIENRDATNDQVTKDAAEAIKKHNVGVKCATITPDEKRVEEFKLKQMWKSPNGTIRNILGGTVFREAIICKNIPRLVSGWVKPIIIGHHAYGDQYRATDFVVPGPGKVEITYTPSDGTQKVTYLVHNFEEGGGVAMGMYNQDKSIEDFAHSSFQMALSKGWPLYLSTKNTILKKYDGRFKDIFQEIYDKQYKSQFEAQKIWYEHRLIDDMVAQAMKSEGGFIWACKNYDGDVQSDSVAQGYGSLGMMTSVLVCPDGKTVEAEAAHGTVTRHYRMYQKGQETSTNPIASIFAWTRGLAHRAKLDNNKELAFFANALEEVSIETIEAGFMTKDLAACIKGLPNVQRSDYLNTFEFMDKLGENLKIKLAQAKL
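IDH1-R132H (0.5 ug/mL) preincubated 30 min with compound, then NADPH (0.016 mM) and alpha-KG (2 mM) added; 80 min at RT, pH 7.5. Remaining NADPH coupled via diaphorase/resazurin to fluorescence (540/590 nm); concentration-response curves normalized to no-enzyme control.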
Nrf2 activator = qHTS of Nrf2 Activators. Potency, µM (series often up to 46.1 µM), for inactives: at the highest dose activation, most hits filed as activators. 0.31% of 410,000 active. AREc32 ARE-luciferase reporter (MCF7-derived line), luminescence, 24 h; note: % of control where 0% means no effect; nearly all actives have a fitted effect of over 65% in size
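For detection, Steady-Glo was added and plates sat 30 min at RT; before that, AREc32_Fluc cells grown overnight in OPTI-MEM/5% FBS had been treated with 23 nL compound for 24 hr at 37 deg C.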
Nrf2 inh = Nrf2 qHTS screen for inhibitors; AID 504444, 2011; Potency, µM (series often up to 46 µM), without a hit: top-dose activity change, negative = inhibition, hits mostly inhibitors; 2.1% of 360,000 active; A549 ARE-Fluc reporter, luciferase luminescence, 18-24 h; note: % is set by controls: 0 for no effect and ±100 for the full control effect; nearly all actives have a fitted effect of over 60% in size
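A549 ARE_Fluc cells (5000/well, 5% FBS OPTI-MEM) pre-incubated 2 h, then treated with compounds 18-24 h at 37C/5% CO2 in concentration-response. CellTiter-Fluor viability read first; BugLite luciferase luminescence after 15 min at room temperature gives Nrf2 activity.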
A549 tox = Nrf2 qHTS screen for inhibitors: counterscreen for cytotoxicity; AID 504648, 2011; Potency, µM (doses to about 46 µM), for the others: at the top dose activity change, negative = cytotoxicity, actives largely listed as inhibitors; 0.16% of 390,000 active; A549 ARE-Fluc cells, CellTiter-Fluor viability, 18-24 h; note: % is set by controls: 0 for no effect and ±100 for the full control effect
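Cytotoxicity counterscreen: CellTiter-Fluor fluorescence was measured in A549 ARE_Fluc cells after 18-24 h of compound exposure in a concentration series. The subsequent BugLite luminescent read reports ARE-luciferase activity.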
ELG1 repair inh = qHTS screen for small molecules that inhibit ELG1-dependent DNA repair in human embryonic kidney (HEK293T) cells expressing luciferase-tagged ELG1; HEK293T ELG1-luciferase reporter, luminescence, 16 h; DNA damage induced by 5-fluorouridine; Potency, µM (doses to about 46.1 µM), for the others: top-dose activity change, negative = inhibition, actives largely listed as inhibitors; 2.3% of 330,000 active; note: % is set by controls: 0 for no effect and ±100 for the full control effect; nearly all actives have a fitted effect of over 55% in size
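Reporter activity after DNA damage by 5-fluorouridine is monitored. Compound-treated cells incubate 16 hr at 37 °C, then ONE-Glo is added for 30 min before luminescence reading.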
An asterisk follows results filed as active; u = inconclusive; x = no result given; [ ] = remark or other dose. Calls come from the whole dose curve; as a rule, active = well fitted curve in the direction sought with a large enough effect; inconclusive = small, poorly fitted or top-dose-only effect, or another doubt; inactive = no such curve, though single readings can be large; an effect the other way counts as inactive or inconclusive. Potency is the fitted concentration of half-maximal effect.

SMILES	mIDH1 inhibitor	Nrf2 activator	Nrf2 inh	A549 tox	ELG1 repair inh
Cc1ccc(CNc2ccc(-c3nc(C(C)C)no3)cc2[N+](=O)[O-])cc1	5%	0%	30%	0%	x
Cc1ccc(C(NC(=O)NC(C)c2ccccc2)C(Cl)(Cl)Cl)cc1F (stereo not drawn)	10%	1%	16µM*	u	u
O=C(NCCc1c[nH]c2ccccc12)C(=O)NCC1OCCCN1S(=O)(=O)c1cc(F)ccc1F (stereo not drawn)	3%	5%	-12%	9%	21µM*
CN(CC(=O)Nc1ccncc1)S(=O)(=O)c1ccc(Br)cc1	1%	0%	u	u	u
COc1ccc(OC)c(C(=O)CC2OC(=O)c3ccccc32)c1 (stereo not drawn)	6%	13µM*	-5%	-10%	-26%
CC(=O)N1CCN(Cc2nc3cc(NC(=O)c4ccc(Cl)cc4)ccc3n2C)CC1	3%	2%	10µM*	-15%[1.84 µM]	21µM*
CCOC(=O)[C@@H]1[C@H]2COc3ccccc3[C@H]2N2C(=O)N(c3ccc(OC)cc3)C(=O)[C@]12C	6%	-1%	1%	-17%	-5%
Cc1cc(C)c(C#N)c(N2CCN(Cc3ccc4c(c3)OCO4)CC2)n1	5%	-1%	-27%	3%	u
COc1ccccc1NC(=O)N(Cc1ccco1)Cc1cc2c(C)ccc(C)c2[nH]c1=O	10%	0%	3%	-8%	5.2µM*
COc1ccccc1N1CCN(Cc2cc(Br)c(O)c3ncccc23)CC1	1%	1%	18µM*	-8%	u
C=CCOc1ccc(C2/C(=C(\O)c3ccc4c(c3)OCCO4)C(=O)C(=O)N2CCCN2CCOCC2)cc1 (stereo not drawn)	-11%	0%	11%	0%	9%
CC(CNc1nc2ccccc2c2nc(-c3ccccc3)nn12)c1ccccc1 (stereo not drawn)	5%	0%	u	12%	x
COC(=O)C1=C(CS(=O)(=O)c2ccc(C)cc2C)NC(=O)NC1c1ccc(C)cc1 (stereo not drawn)	8%	-1%	-11%	-4%	x
Cc1cc(O)ccc1Nc1nc(-c2sc(N)nc2C)cs1	3%	4%	x	-8%	-24%
Cc1nc2c(ccc3nc(NC(=O)Cc4cccc5ccccc45)sc32)s1	-1%	0%	-2%	-3%	5.2µM*
CC1(C)CC(=O)N(c2cc(Cl)cc(Cl)c2)C(=O)C1	0%	0%	-2%	-3%	-8%
CCCCCC(=O)NNC(=S)NC(=O)c1ccccc1[N+](=O)[O-]	-6%	0%	23µM*	u	-11%
COc1ccccc1NS(=O)(=O)c1cc(NC(=O)CCc2nc3ccccc3c(=O)[nH]2)ccc1C	8%	5%	u	-13%	13µM*
CNS(=O)(=O)c1cccc(C(=O)OCc2cc(=O)oc3c(C)c(O)ccc23)c1	11%	3%	-10%	4%	23µM*
COc1ccc(-n2c(C)cc(/C=N/Nc3nc(N4CCOCC4)nc(N4CCOCC4)n3)c2C)cc1	3%	2%	-3%	20%	8.2µM*
CCOC(=O)[C@]12CCCC=C1N(Cc1ccco1)C(=O)[C@H](CC(=O)NCCC(C)C)C2	x	0%	x	x	x
COc1cc(/C=C/C(=O)OCC(=O)Nc2ccc(NC(C)=O)cc2)cc(S(=O)(=O)N2CCc3ccccc32)c1OC	-8%	u	-24%	-2%	21µM*
O=C1N/C(=N\N=C\c2ccc3ncccc3c2)SC1Cc1ccc(SC(F)F)cc1 (stereo not drawn)	-2%	4%	u	-23%	u
O=c1oc2cc(O)ccc2s1	32%	u	13µM*	2%	3%
Cc1nc(N2CCC(C)CC2)c2c(C)c(C(=O)Nc3cccc(C(F)(F)F)c3)sc2n1	11%	0%	u	u	-16%
Cc1ccc(Cl)cc1NC(=O)Cn1nnc2sc3c(c2c1=O)CCC(C(C)(C)C)C3 (stereo not drawn)	x	0%	-10%	-8%	x
COc1ccc(N=C2SCC(=O)N2CCc2ccc(OC)c(OC)c2)cc1	5%	0%	u	1%	u

High-throughput results (PubChem)
